Publication PMC8159961, “Exploring protein hotspots by optimized fragment pharmacophores” (Nature Communications, 2021)

target: histone methyltransferase SET domain containing 2 (SETD2) (Homo sapiens, UniProt Q9BYW2); test: primary screen, binary call; higher = more effect of the substance
Method: The Chemiluminescence assay evaluates SETD2 specific tri -methylation activity towards histone H3K36. The kit consist s of recombinant SETD2, S-adenosylmethionine and a specific H3K36me3 antibody and was performed according to the manufacturer’s protocol (Catalo g- No. 52060, https://bpsbioscience.com/setd2 -chemiluminescent-assay-kit-52060). Values were blank corrected and normalized . Enzymatic activities were calculated relative to the positive control of the kit (full enzymatic activity) and to the known SET doma in inhibitor Sinefungin28 used as negative control (complete enzymatic activity inhibition). Compounds used were diluted in DMSO.

histone methyltransferase SET domain containing 2 (SETD2), sequence (Q9BYW2 whole entry, looked up, the tested form may be a part): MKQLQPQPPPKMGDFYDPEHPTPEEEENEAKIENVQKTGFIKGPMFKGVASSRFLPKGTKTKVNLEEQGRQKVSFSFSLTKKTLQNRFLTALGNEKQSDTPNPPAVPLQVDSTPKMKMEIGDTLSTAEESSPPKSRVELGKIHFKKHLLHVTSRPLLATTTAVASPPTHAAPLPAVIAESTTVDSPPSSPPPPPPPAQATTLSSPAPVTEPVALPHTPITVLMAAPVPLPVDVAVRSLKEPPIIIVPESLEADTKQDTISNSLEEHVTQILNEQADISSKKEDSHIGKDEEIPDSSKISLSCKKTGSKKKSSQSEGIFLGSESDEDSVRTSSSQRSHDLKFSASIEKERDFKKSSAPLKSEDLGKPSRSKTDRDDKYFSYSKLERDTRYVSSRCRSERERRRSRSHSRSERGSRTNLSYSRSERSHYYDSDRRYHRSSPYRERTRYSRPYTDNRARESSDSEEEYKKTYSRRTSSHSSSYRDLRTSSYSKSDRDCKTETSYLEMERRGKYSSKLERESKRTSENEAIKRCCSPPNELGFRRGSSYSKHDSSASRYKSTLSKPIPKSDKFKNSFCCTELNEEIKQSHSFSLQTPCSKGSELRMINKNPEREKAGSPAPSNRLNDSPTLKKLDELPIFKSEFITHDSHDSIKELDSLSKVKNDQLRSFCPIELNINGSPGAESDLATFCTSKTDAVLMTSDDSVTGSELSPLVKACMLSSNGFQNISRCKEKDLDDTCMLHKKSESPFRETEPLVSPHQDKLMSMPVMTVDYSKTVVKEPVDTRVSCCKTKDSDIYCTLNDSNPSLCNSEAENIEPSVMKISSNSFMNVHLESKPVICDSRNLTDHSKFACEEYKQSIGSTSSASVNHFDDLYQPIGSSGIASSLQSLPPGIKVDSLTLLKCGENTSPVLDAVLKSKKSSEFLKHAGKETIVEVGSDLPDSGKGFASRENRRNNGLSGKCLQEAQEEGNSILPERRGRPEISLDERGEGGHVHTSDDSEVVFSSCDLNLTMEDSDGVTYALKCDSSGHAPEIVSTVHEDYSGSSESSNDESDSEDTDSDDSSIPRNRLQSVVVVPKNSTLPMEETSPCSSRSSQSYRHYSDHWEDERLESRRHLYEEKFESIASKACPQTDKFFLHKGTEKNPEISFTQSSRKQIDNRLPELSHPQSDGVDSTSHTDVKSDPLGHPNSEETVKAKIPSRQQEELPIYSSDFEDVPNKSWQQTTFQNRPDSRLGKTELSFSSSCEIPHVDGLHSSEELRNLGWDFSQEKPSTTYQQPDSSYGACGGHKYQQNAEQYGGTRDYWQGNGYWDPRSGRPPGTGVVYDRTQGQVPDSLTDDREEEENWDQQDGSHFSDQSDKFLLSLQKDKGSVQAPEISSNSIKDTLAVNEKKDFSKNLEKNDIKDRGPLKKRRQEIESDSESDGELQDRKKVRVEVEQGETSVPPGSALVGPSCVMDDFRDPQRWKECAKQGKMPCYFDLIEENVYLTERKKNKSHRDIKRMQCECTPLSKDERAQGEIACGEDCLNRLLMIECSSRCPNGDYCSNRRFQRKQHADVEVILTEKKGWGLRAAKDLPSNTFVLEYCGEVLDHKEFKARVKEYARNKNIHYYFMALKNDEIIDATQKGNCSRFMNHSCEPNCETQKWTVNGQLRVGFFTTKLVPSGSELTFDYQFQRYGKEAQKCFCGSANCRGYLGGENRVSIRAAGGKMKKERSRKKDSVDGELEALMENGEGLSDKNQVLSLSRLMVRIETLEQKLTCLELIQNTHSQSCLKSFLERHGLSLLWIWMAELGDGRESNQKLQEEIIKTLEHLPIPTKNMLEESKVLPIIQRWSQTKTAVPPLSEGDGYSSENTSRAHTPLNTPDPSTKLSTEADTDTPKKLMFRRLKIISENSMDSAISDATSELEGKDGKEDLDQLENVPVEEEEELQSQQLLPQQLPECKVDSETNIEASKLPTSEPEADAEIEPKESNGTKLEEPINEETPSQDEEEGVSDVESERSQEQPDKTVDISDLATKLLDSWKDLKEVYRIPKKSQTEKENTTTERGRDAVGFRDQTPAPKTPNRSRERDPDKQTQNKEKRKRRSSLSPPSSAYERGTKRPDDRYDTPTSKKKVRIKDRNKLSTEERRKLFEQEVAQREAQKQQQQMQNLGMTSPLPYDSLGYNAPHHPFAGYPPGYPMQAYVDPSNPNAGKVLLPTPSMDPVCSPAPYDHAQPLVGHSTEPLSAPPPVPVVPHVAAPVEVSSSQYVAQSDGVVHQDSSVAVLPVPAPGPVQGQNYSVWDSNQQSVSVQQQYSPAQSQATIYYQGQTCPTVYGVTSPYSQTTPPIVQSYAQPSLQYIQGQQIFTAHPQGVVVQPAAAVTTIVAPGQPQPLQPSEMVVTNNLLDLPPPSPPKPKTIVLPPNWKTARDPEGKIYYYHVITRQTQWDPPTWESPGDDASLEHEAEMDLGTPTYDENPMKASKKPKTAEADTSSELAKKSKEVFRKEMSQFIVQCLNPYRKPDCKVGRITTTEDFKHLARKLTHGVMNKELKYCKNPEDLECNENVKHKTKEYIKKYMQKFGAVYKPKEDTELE

SETD2, inactive:
NC(=O)N1CCC(C(=O)O)CC1 0
O=C(O)c1ccc(CN2CCOCC2)cc1 0
Nc1ccc(SC(F)F)cc1 0
CCCN1C(=O)CC(=O)NC1=S 0
Cc1nccn1Cc1cccc(C#N)c1 0
c1cnc2c(c1)NCCC2 0
O=c1ccc2c([nH]1)CCCC2 0
O=c1[nH]ncc2c1oc1ccccc12 0
CC(=O)c1sc(-c2ccc(O)cc2)nc1C 0
N#CC1CCS(=O)(=O)C1 (centres unmarked) 0
O=C1NC(=O)C2(CCc3ccccc32)N1 (centres unmarked) 0
